The record followed here is PubChem BioAssay (NCI).

Experiment [1] is described as follows: NCI Yeast Anticancer Drug Screen. Data for the rad50 strain (AID 155).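 Note: 0% = growth of vehicle-only cultures of the same strain.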 The following applies: S. cerevisiae rad50 strain growth inhibition, stronger effect = higher value. A digest of the protocol:
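Inhibition values express reduced yeast growth in compound-treated cultures relative to vehicle-treated controls.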

Experiment [2] is described as follows: NCI Yeast Anticancer Drug Screen. Data for the mec2-1 strain (AID 157). The following applies: S. cerevisiae mec2-1 strain, stronger effect = higher value. A digest of the protocol: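 Cells of the genetically defined mec2-1 yeast strain are incubated with test compound. Inhibition of growth is calculated against vehicle-treated controls.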
Experiment [3] is described as follows: NCI Yeast Anticancer Drug Screen. Data for the sgs1 mgt1 strain (AID 161).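 Note: 0% = growth of cultures given vehicle only.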 The following applies: S. cerevisiae sgs1 mgt1 strain, stronger effect = higher value. A digest of the protocol:
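Test agents were incubated with a DNA-repair-mutant yeast strain. Growth was then read and compared against vehicle-treated controls.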

Experiment [4] can be described thus: NCI Yeast Anticancer Drug Screen. Data for the cln2 rad14 strain (AID 165).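 Note: 0% = growth equal to vehicle treated cultures.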 The following applies: S. cerevisiae cln2 rad14 strain, stronger effect = higher value. A digest of the protocol:
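The screen exposed genetically defined yeast (cln2 rad14) to test compounds and scored growth inhibition relative to vehicle-treated controls.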

Experiment [5] is described as follows: NCI Yeast Anticancer Drug Screen. Data for the bub3 strain (AID 167). The note with it: S. cerevisiae bub3 mutant strain, stronger effect = higher value. A digest of the protocol: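 Steps: expose the mutant yeast strain to compound; grow alongside vehicle-treated cultures; measure growth; express inhibition against the vehicle cultures.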
A short description of experiment [6]: NCI Yeast Anticancer Drug Screen. Data for the mlh1 rad18 strain (AID 175). The following applies: S. cerevisiae mlh1 rad18 strain growth inhibition, stronger effect = higher value. A digest of the protocol:
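Compound-treated yeast growth, normalised to vehicle controls. Strain bears defined DNA repair mutations.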

Setting [7] is: at 5.0 µM (retest, dose inferred, filed as 0.5).
Setting [8] is: at 50.0 µM (retest, dose inferred, filed as 5.0).

The panel holds about 79,000 compounds, 15% with a hit somewhere; the sample as a whole holds those more often. A number with no mark means an inactive call. Calls of active or inactive are those of the source. Cut-off read from the data, not from the text of the source: active = growth inhibition above about 70%; inactive = the rest.

Turning to `CN1CC(CN2CCCCC2)C(O)C(c2ccccc2)C1` (configuration not stated), the growth inhibition in experiment [1] (setting [7]) is -3%; in experiment [1] (setting [8]) it was -1%; in experiment [1] (at 50.0 µM), 10.2%; in experiment [2] (setting [7]) it was -5%; in experiment [2] (setting [8]), -1%; in experiment [2] (at 50.0 µM), -4.5%. The growth inhibition in experiment [3] (setting [7]) is -3%; in experiment [3] (setting [8]), 6%; in experiment [3] (at 50.0 µM) it was 9.3%; in experiment [4] (setting [7]), -5%; in experiment [4] (setting [8]) it was -3%; in experiment [4] (at 50.0 µM), 34.4%. In addition, the growth inhibition in experiment [5] (setting [7]) was -4%; in experiment [5] (setting [8]), -8%; in experiment [5] (at 50.0 µM), 2.65%; in experiment [6] (setting [7]), -3%; in experiment [6] (setting [8]), -2%; in experiment [6] (at 50.0 µM) it was 56.5%.

As for `CC(=O)OCC1OC(n2cnc3c(Cl)nc(Cl)nc32)C(OC(C)=O)C1OC(C)=O` (configuration not stated), the growth inhibition in experiment [1] (setting [7]) is 0%; in experiment [1] (setting [8]) it was 0%; in experiment [1] (at 50.0 µM), 73.7% (active); in experiment [2] (setting [7]), 1%; in experiment [2] (setting [8]) it was 5%; in experiment [2] (at 50.0 µM), 54.1%. Further, the growth inhibition in experiment [3] (setting [7]) is -1%; in experiment [3] (setting [8]), 7%; in experiment [3] (at 50.0 µM), 75.3% (active); in experiment [4] (setting [7]), 3%; in experiment [4] (setting [8]), 3%; in experiment [4] (at 50.0 µM), 72.6% (active). For the same molecule, the growth inhibition is 1% in experiment [5] (setting [7]); -2% in experiment [5] (setting [8]); 70% (active) in experiment [5] (at 50.0 µM); -1% in experiment [6] (setting [7]); 0% in experiment [6] (setting [8]); 74.1% (active) in experiment [6] (at 50.0 µM).

Turning to `CCCC(C)(O)C(C)CC` (configuration not stated), the growth inhibition in experiment [1] (setting [7]) is 2%; in experiment [1] (setting [8]), 5%; in experiment [1] (at 50.0 µM) it was 19.1%; in experiment [2] (setting [7]) it was 0%; in experiment [2] (setting [8]), -1%; in experiment [2] (at 50.0 µM), 9.3%. The growth inhibition in experiment [3] (setting [7]) is -1%; in experiment [3] (setting [8]), 0%; in experiment [3] (at 50.0 µM), -0.85%; in experiment [4] (setting [7]), -3%; in experiment [4] (setting [8]), -8%; in experiment [4] (at 50.0 µM), -6.9%. In addition, the growth inhibition in experiment [5] (setting [7]) was -3%; in experiment [5] (setting [8]), 8%; in experiment [5] (at 50.0 µM) it was 2.45%; in experiment [6] (setting [7]), -2%; in experiment [6] (setting [8]) it was 0%; in experiment [6] (at 50.0 µM), 7.7%.

For the molecule `Cc1cc(C[P+](c2ccccc2)(c2ccccc2)c2ccccc2)c(C)cc1C[P+](c1ccccc1)(c1ccccc1)c1ccccc1`, the growth inhibition in experiment [1] (setting [7]) was 4%; in experiment [1] (setting [8]), 66%; in experiment [1] (at 50.0 µM) it was 95.1% (active); in experiment [2] (setting [7]), -9%; in experiment [2] (setting [8]), 49%; in experiment [2] (at 50.0 µM), 96.7% (active). The growth inhibition in experiment [3] (setting [7]) was 1%; in experiment [3] (setting [8]) it was 61%; in experiment [3] (at 50.0 µM) it was 91.6% (active); in experiment [4] (setting [7]) it was 3%; in experiment [4] (setting [8]) it was 32%; in experiment [4] (at 50.0 µM) it was 82.5% (active). In addition, the growth inhibition in experiment [5] (setting [7]) is 3%; in experiment [5] (setting [8]), 66%; in experiment [5] (at 50.0 µM), 92.1% (active); in experiment [6] (setting [7]), 1%; in experiment [6] (setting [8]), 86% (active); in experiment [6] (at 50.0 µM) it was 94.5% (active).

In the case of `O=C(N/C(=C\c1ccc([N+](=O)[O-])cc1)c1nc2ccccc2s1)c1ccccc1`, the growth inhibition was 3% in experiment [1] (setting [7]); 73% (active) in experiment [1] (setting [8]); 24.8% in experiment [1] (at 50.0 µM); 1% in experiment [2] (setting [7]); 69% in experiment [2] (setting [8]); 76.2% (active) in experiment [2] (at 50.0 µM). Also, the growth inhibition in experiment [3] (setting [7]) is -1%; in experiment [3] (setting [8]), 72% (active); in experiment [3] (at 50.0 µM), 54.4%; in experiment [4] (setting [7]), -2%; in experiment [4] (setting [8]) it was 25%; in experiment [4] (at 50.0 µM) it was 20%. Further, the growth inhibition was 4% in experiment [5] (setting [7]); 83% (active) in experiment [5] (setting [8]); 80.3% (active) in experiment [5] (at 50.0 µM); 2% in experiment [6] (setting [7]); 55% in experiment [6] (setting [8]); 72.5% (active) in experiment [6] (at 50.0 µM).

With `Cc1cc(C)c(O)c(C2CC3CCC2(C)C3(C)C)c1` (configuration not stated), the growth inhibition is 2% in experiment [1] (setting [7]); 87% (active) in experiment [1] (setting [8]); 95.6% (active) in experiment [1] (at 50.0 µM); 1% in experiment [2] (setting [7]); 92% (active) in experiment [2] (setting [8]); 95% (active) in experiment [2] (at 50.0 µM). The growth inhibition in experiment [3] (setting [7]) was 5%; in experiment [3] (setting [8]), 91% (active); in experiment [3] (at 50.0 µM), 95.8% (active); in experiment [4] (setting [7]), 4%; in experiment [4] (setting [8]) it was 91% (active); in experiment [4] (at 50.0 µM), 95.2% (active). The growth inhibition in experiment [5] (setting [7]) was 7%; in experiment [5] (setting [8]), 92% (active); in experiment [5] (at 50.0 µM), 96.5% (active); in experiment [6] (setting [7]), -1%; in experiment [6] (setting [8]) it was 94% (active); in experiment [6] (at 50.0 µM), 95.5% (active).

As for `COC(=O)c1ccc(CSc2ccc(OC)cc2)cc1`, the growth inhibition in experiment [1] (setting [7]) was 16%; in experiment [1] (setting [8]), 84% (active); in experiment [1] (at 50.0 µM), 88.5% (active); in experiment [2] (setting [7]) it was -14%; in experiment [2] (setting [8]), 75% (active); in experiment [2] (at 50.0 µM) it was 83.2% (active). In addition, the growth inhibition in experiment [3] (setting [7]) is 8%; in experiment [3] (setting [8]), 92% (active); in experiment [3] (at 50.0 µM) it was 88.3% (active); in experiment [4] (setting [7]) it was 2%; in experiment [4] (setting [8]) it was 83% (active); in experiment [4] (at 50.0 µM), 80.9% (active). The growth inhibition in experiment [5] (setting [7]) is 1%; in experiment [5] (setting [8]), 80% (active); in experiment [5] (at 50.0 µM), 85.2% (active); in experiment [6] (setting [7]), -21%; in experiment [6] (setting [8]), 91% (active); in experiment [6] (at 50.0 µM), 85.3% (active).

`COc1ccc(Cc2nc3ccc(Cl)cc3[nH]2)cc1`: the growth inhibition in experiment [1] (setting [7]) is 4%; in experiment [1] (setting [8]), 42%; in experiment [1] (at 50.0 µM), 77% (active); in experiment [2] (setting [7]), -4%; in experiment [2] (setting [8]), 59%; in experiment [2] (at 50.0 µM), 76.4% (active). The growth inhibition in experiment [3] (setting [7]) was 4%; in experiment [3] (setting [8]), 78% (active); in experiment [3] (at 50.0 µM) it was 82% (active); in experiment [4] (setting [7]), -6%; in experiment [4] (setting [8]) it was 14%; in experiment [4] (at 50.0 µM) it was 66%. The growth inhibition was 1% in experiment [5] (setting [7]); 44% in experiment [5] (setting [8]); 84.3% (active) in experiment [5] (at 50.0 µM); 23% in experiment [6] (setting [7]); 74% (active) in experiment [6] (setting [8]); 86.9% (active) in experiment [6] (at 50.0 µM).

Take `COc1cc(/C=C\C(=O)c2cccc(O)c(=O)c2)cc(OC)c1OC`: the growth inhibition in experiment [1] (setting [7]) was -3%; in experiment [1] (setting [8]), 53%; in experiment [1] (at 50.0 µM), 69.1%; in experiment [2] (setting [7]), 1%; in experiment [2] (setting [8]) it was 65%; in experiment [2] (at 50.0 µM), 50.5%. The growth inhibition in experiment [3] (setting [7]) is 16%; in experiment [3] (setting [8]), 83% (active); in experiment [3] (at 50.0 µM), 63.5%; in experiment [4] (setting [7]), -15%; in experiment [4] (setting [8]), 50%; in experiment [4] (at 50.0 µM) it was 5.6%. Further, the growth inhibition in experiment [5] (setting [7]) was 2%; in experiment [5] (setting [8]) it was 67%; in experiment [5] (at 50.0 µM), 65.5%; in experiment [6] (setting [7]), 7%; in experiment [6] (setting [8]), 89% (active); in experiment [6] (at 50.0 µM), 54.9%.
